The record followed here is PMC7862700, “An all-to-all approach to the identification of sequence-specific readers for epigenetic DNA modifications on cytosine”.

Assay in all cases: DAPPL (digital affinity profiling via proximity ligation, sequencing); 10 mM Tris-HCl pH 7.5, 50 mM NaCl, 1 mM DTT, 4% glycerol, room temperature, 30 min; GST-TFs on glutathione beads, 16-mer random dsDNA library, 0.1% formaldehyde crosslink after washing; high values mean tight binding
The target of one experiment is T1, FLI1 (Homo sapiens, UniProt Q01543 1-452).
T1 sequence: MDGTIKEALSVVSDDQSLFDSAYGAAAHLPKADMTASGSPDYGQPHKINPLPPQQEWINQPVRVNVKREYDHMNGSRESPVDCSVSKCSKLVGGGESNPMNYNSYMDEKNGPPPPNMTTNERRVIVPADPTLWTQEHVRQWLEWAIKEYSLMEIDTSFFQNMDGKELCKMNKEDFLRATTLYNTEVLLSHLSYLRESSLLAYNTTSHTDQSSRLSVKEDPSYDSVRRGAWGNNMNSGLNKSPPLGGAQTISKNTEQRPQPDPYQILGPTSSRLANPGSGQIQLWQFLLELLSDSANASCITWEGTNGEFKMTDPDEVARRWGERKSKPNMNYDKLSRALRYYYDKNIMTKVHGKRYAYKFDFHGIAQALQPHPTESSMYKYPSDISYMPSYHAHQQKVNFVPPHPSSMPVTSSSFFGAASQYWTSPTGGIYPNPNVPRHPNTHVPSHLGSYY
The settings on record: protein: recombinant; tags: N-terminal GST; dsDNA, one strand shown. The method, boiled down: (§1)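 Binding signal is given per hexamer as its read frequency for a factor divided by its frequency in the tag-only sample. GST-fused human transcription factors were expressed in yeast, captured on glutathione beads, barcoded with DNA and pooled with that sample, then incubated with 200 nmole of a 16-mer random double-stranded DNA library in Tris/NaCl/DTT/glycerol buffer for 30 min at room temperature. The pools were then washed, crosslinked, proximity-ligated, amplified by PCR and sequenced on an Illumina NextSeq500.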

Another experiment has as its target T2, ELK1 (Homo sapiens, UniProt P19419 1-428).
T2 sequence: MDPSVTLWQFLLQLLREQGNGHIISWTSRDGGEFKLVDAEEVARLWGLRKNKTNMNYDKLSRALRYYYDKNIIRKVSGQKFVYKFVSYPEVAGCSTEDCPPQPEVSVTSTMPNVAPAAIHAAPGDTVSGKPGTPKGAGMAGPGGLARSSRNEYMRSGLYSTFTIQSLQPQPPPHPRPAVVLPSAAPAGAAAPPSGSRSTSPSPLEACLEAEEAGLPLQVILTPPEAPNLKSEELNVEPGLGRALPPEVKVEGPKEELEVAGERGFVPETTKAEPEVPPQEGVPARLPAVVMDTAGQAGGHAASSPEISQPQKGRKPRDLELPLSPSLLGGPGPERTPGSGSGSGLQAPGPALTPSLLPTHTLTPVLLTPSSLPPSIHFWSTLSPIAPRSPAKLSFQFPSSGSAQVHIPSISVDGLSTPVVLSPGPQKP
The note with it: protein: recombinant; tags: N-terminal GST; dsDNA, one strand shown. In a few lines: as §1

The next experiment concerns the target T3, GABPA (Homo sapiens, UniProt Q06546 1-454).
T3 sequence: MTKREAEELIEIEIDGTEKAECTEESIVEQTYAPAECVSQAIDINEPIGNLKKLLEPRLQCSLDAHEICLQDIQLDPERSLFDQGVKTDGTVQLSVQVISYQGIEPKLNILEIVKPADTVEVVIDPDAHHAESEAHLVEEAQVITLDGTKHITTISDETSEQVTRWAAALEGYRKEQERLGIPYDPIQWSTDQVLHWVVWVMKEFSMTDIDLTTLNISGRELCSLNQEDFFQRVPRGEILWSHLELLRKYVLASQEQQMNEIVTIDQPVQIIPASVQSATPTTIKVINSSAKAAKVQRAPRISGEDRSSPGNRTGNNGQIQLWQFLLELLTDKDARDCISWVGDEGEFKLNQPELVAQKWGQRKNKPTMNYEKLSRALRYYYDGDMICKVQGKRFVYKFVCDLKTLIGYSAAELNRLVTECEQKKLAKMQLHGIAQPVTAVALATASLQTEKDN
The settings on record: protein: recombinant; tags: N-terminal GST; dsDNA, one strand shown. The method, boiled down: as §1

The target in another experiment is T4, ERG (Homo sapiens, UniProt P11308 1-479).
T4 sequence: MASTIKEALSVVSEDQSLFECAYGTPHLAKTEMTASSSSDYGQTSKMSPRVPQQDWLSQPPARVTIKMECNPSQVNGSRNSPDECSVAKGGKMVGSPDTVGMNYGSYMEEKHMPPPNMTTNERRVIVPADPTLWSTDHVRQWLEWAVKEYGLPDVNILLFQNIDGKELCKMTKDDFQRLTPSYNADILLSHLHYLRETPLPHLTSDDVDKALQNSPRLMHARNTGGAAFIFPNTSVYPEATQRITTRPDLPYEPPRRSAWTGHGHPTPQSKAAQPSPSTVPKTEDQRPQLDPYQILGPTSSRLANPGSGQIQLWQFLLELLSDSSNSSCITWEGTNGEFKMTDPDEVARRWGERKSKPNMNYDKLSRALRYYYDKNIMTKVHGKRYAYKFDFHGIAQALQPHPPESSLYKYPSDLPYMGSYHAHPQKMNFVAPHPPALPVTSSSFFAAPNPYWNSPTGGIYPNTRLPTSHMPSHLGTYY
The note with it: protein: recombinant; tags: N-terminal GST; dsDNA, one strand shown. The method, boiled down: as §1

The next experiment concerns the target ELF1 (Homo sapiens, UniProt P32519 1-619). The settings on record: protein: recombinant; tags: N-terminal GST; dsDNA, one strand shown. The method, boiled down: as §1
The next experiment addresses T5, EHF (Homo sapiens, UniProt Q9NZC4 1-300).
T5 sequence: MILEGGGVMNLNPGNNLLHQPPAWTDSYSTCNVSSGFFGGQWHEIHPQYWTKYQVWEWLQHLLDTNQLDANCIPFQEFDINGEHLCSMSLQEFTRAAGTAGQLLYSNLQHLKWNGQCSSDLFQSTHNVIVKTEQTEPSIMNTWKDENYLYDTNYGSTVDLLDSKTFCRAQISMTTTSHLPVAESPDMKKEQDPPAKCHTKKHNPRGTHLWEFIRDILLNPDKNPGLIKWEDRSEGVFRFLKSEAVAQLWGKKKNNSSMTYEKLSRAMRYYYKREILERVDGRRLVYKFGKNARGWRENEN
The settings on record: protein: recombinant; tags: N-terminal GST; dsDNA, one strand shown. The method, boiled down:
as §1

In another experiment the target is SPI1 (Homo sapiens, UniProt P17947 1-270). The settings on record: protein: recombinant; tags: N-terminal GST; dsDNA, one strand shown. The method, boiled down:
as §1

The next experiment concerns the target SPIB (Homo sapiens, UniProt Q01892 1-262). The note with it: protein: recombinant; tags: N-terminal GST; dsDNA, one strand shown. The method, boiled down: as §1
The target of a further experiment is T6, ELK3 (Homo sapiens, UniProt P41970 1-407).
T6 sequence: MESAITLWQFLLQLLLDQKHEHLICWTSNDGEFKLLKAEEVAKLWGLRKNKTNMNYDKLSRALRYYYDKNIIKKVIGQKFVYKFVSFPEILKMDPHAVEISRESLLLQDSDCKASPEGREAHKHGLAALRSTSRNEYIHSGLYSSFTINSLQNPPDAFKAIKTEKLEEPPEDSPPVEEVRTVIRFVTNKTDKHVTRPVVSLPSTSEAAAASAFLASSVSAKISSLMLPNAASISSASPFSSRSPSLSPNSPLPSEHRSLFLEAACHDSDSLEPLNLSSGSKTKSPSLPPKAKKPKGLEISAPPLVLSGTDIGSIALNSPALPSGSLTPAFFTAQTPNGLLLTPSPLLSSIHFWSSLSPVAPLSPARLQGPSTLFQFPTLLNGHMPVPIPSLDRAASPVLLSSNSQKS
The settings on record: protein: recombinant; tags: N-terminal GST; dsDNA, one strand shown. In a few lines: as §1

The target of the next experiment is T7, FEV (Homo sapiens, UniProt Q99581 1-238).
T7 sequence: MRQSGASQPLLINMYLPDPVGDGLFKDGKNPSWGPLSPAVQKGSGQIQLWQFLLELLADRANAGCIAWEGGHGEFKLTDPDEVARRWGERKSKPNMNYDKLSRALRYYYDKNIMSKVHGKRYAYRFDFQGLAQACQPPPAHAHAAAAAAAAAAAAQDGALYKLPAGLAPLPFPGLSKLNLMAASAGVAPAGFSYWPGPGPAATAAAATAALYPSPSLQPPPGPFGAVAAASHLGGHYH
The settings on record: protein: recombinant; tags: N-terminal GST; dsDNA, one strand shown. The method, boiled down: as §1

Another experiment addresses ETV5 (Homo sapiens, UniProt P41161 1-510). The settings on record: protein: recombinant; tags: N-terminal GST; dsDNA, one strand shown. In a few lines: as §1
The target of the next experiment is HSF1 (Homo sapiens, UniProt Q00613 1-529). The note with it: protein: recombinant; tags: N-terminal GST; chain copies: 3; dsDNA, one strand shown. The method, boiled down:
as §1

A further experiment deals with T8, SPIC (Homo sapiens, UniProt Q8N5J4 1-248).
T8 sequence: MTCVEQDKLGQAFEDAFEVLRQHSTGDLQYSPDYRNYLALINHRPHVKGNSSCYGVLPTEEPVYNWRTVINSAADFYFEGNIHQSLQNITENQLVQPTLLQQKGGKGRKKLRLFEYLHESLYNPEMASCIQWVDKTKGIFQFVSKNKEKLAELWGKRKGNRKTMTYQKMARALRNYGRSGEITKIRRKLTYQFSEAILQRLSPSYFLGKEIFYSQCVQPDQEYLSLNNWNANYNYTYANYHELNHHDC
The note with it: protein: recombinant; tags: N-terminal GST; dsDNA, one strand shown. In a few lines: as §1

The target of a further experiment is ELF4 (Homo sapiens, UniProt Q99607 1-663). The settings on record: protein: recombinant; tags: N-terminal GST; dsDNA, one strand shown. In a few lines: as §1
A further experiment concerns the target T9, ELK4 (Homo sapiens, UniProt P28324-2 1-405).
T9 sequence: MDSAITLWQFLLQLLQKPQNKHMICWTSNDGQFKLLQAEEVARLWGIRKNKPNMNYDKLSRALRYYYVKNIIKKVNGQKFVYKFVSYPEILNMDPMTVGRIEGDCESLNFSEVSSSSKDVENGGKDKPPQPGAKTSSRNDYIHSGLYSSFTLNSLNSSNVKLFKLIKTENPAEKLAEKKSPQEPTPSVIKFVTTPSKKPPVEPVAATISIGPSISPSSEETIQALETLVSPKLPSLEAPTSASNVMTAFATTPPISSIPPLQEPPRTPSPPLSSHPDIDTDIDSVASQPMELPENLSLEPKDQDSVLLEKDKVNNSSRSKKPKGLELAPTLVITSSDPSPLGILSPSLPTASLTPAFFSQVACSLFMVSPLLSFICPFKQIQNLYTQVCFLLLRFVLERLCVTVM
The settings on record: protein: recombinant; tags: N-terminal GST; dsDNA, one strand shown. In a few lines:
as §1

The target of another experiment is T10, ETV2 (Homo sapiens, UniProt O00321 1-342).
T10 sequence: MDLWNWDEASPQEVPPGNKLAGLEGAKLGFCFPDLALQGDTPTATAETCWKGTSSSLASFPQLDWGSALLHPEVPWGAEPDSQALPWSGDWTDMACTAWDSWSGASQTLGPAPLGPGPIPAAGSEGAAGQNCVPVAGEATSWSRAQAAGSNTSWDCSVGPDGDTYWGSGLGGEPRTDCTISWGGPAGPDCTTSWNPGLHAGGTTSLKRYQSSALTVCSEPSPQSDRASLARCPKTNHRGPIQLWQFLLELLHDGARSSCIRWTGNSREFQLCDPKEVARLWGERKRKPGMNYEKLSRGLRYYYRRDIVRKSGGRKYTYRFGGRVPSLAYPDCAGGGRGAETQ
The settings on record: protein: recombinant; tags: N-terminal GST; dsDNA, one strand shown. In a few lines:
as §1

Another experiment deals with T11, ELF3 (Homo sapiens, UniProt P78545 1-371).
T11 sequence: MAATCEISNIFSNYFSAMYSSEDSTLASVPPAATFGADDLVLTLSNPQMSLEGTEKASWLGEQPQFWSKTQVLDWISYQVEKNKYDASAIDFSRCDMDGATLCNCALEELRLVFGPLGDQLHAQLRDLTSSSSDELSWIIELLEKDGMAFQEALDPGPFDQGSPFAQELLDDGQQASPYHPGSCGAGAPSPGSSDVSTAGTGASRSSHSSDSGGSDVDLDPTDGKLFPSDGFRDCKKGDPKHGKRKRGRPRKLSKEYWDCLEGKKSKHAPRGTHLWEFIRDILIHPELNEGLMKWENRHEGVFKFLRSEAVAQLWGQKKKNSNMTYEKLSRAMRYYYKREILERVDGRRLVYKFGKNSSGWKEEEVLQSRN
The note with it: protein: recombinant; tags: N-terminal GST; dsDNA, one strand shown. The method, boiled down: as §1

For another experiment, the target named is CRX (Homo sapiens, UniProt O43186 1-299). The settings on record: protein: recombinant; tags: N-terminal GST; dsDNA, one strand shown. In a few lines:
as §1

A further experiment addresses ETV1 (Homo sapiens, UniProt P50549 1-477). The settings on record: protein: recombinant; tags: N-terminal GST; dsDNA, one strand shown. In a few lines: as §1

Chain of SPIB (Q01892 whole entry): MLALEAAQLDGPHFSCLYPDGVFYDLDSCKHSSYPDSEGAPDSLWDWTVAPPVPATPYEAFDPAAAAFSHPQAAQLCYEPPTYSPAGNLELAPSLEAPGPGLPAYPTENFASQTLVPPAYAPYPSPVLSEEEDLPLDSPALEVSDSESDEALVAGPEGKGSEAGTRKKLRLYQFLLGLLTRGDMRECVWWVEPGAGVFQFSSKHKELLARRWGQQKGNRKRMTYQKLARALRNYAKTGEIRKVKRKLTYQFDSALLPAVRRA
Chain of ELF4 (Q99607 whole entry): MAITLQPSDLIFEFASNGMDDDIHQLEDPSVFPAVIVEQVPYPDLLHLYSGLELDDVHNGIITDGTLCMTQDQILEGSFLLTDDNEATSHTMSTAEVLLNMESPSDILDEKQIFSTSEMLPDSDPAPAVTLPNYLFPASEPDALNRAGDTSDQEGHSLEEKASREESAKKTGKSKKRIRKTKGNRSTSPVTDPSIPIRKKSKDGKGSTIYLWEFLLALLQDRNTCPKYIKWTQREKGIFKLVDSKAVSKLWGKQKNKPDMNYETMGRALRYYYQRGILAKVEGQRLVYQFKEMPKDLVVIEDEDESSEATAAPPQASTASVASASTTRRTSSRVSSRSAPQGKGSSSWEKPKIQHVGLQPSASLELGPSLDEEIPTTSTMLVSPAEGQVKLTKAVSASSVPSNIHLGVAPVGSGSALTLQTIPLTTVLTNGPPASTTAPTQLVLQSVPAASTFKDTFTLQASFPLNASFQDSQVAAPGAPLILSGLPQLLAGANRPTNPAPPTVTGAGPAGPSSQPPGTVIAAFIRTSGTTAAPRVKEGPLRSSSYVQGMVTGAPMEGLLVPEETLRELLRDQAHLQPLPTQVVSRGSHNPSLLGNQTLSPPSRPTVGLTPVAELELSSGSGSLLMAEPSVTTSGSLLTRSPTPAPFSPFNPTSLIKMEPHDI
Chain of ELF1 (P32519 whole entry): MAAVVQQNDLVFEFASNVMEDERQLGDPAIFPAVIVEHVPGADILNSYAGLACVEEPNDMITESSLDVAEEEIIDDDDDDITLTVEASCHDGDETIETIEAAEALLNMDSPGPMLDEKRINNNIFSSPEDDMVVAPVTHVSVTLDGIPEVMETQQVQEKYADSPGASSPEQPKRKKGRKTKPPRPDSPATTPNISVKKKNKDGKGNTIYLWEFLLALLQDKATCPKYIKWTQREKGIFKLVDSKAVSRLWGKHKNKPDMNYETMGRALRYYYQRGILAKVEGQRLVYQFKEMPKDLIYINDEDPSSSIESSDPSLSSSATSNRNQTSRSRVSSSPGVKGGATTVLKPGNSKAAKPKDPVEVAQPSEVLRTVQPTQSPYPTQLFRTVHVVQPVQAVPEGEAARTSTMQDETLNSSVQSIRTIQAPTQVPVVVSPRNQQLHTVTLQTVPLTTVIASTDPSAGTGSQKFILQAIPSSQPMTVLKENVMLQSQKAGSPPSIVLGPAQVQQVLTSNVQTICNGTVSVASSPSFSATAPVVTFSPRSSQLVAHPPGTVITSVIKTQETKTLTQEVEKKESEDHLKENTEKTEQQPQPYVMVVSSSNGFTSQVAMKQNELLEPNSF
Chain of ETV1 (P50549 whole entry): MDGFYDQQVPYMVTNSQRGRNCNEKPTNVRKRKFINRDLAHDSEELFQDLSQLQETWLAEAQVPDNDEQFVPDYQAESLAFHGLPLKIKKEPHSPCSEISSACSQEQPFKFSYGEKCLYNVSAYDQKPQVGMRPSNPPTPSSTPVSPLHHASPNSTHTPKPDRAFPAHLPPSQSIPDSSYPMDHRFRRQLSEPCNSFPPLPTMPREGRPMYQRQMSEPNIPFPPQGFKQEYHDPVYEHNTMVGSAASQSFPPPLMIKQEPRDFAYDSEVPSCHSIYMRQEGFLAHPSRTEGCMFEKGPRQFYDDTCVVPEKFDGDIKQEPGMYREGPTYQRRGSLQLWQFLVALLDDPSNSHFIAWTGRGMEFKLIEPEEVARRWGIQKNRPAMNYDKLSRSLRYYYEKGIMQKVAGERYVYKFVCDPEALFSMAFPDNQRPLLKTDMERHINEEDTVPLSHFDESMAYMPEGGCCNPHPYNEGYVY
Chain of ETV5 (P41161 whole entry): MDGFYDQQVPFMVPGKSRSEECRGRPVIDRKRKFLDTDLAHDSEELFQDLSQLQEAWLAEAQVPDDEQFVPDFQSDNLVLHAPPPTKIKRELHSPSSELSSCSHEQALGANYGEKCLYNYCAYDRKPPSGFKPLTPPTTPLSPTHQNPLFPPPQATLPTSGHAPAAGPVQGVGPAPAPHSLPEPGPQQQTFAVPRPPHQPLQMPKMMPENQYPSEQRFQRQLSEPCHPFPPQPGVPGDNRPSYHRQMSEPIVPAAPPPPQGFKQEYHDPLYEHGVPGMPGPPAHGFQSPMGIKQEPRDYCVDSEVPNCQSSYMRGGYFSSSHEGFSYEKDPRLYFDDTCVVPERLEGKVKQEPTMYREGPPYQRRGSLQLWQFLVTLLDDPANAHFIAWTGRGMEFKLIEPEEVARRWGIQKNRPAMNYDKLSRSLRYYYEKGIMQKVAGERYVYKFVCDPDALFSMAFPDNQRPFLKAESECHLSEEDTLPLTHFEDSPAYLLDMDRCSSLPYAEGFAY
Chain of HSF1 (Q00613 whole entry): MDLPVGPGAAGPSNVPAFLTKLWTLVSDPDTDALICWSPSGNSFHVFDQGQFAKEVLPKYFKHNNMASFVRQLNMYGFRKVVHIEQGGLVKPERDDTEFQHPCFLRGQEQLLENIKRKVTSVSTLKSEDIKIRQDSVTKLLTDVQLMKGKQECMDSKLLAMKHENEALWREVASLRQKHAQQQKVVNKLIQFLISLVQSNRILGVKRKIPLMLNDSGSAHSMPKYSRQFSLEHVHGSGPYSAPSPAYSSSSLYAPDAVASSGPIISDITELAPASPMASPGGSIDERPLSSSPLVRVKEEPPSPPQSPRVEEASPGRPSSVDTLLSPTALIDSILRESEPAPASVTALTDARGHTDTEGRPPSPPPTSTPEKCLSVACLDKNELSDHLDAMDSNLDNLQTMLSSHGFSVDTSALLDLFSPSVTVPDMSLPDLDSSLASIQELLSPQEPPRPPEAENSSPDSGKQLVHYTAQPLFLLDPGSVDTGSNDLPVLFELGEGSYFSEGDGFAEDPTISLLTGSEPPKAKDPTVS
Chain of CRX (O43186 whole entry): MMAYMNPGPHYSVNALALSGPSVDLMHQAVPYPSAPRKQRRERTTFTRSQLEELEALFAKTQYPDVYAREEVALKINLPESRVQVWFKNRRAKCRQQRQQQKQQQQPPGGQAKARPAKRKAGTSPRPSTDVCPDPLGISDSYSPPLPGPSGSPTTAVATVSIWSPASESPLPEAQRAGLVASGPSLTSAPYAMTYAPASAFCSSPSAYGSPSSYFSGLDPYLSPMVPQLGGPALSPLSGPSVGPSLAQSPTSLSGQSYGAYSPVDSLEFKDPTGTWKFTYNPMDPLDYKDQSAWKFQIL

Regarding AATTGG, the binding signal was 1.38 fold enrichment (6-mer frequency, TF over GST control) with FLI1; 1.36 fold enrichment (6-mer frequency, TF over GST control) with ELK1; 1.31 fold enrichment (6-mer frequency, TF over GST control) with GABPA; 1.34 fold enrichment (6-mer frequency, TF over GST control) with ERG; 1.33 fold enrichment (6-mer frequency, TF over GST control) with ELF1; 1.42 fold enrichment (6-mer frequency, TF over GST control) with EHF. Besides, the binding signal with SPI1 was 1.4 fold enrichment (6-mer frequency, TF over GST control); with SPIB, 1.42 fold enrichment (6-mer frequency, TF over GST control); in the experiment with ELK3, 1.48 fold enrichment (6-mer frequency, TF over GST control); in the experiment with FEV, 1.43 fold enrichment (6-mer frequency, TF over GST control); with ETV5, 1.4 fold enrichment (6-mer frequency, TF over GST control); with HSF1, 1.2 fold enrichment (6-mer frequency, TF over GST control). Besides, the binding signal in the experiment with SPIC is 1.26 fold enrichment (6-mer frequency, TF over GST control); with ELF4, 1.38 fold enrichment (6-mer frequency, TF over GST control); with ELK4 it was 1.16 fold enrichment (6-mer frequency, TF over GST control); with ETV2 it was 1.2 fold enrichment (6-mer frequency, TF over GST control); in the experiment with ELF3, 1.35 fold enrichment (6-mer frequency, TF over GST control); with CRX it was 1.23 fold enrichment (6-mer frequency, TF over GST control). For the same sequence, in the experiment with ETV1, the binding signal was 1.39 fold enrichment (6-mer frequency, TF over GST control).
